In the supplement of paper PMC13380429 one finds morphology score and SARS-CoV-2 infection rate data, which are given here for 30 compounds.

Experiment [1] concerns Vero E6 infected with SARS-CoV-2. As to the kind of experiment: morphology score (similarity to uninfected cells); higher = more like uninfected cells. The settings on record: 24 h.
Experiment [2] shares this test system. Briefly: SARS-CoV-2 infection rate relative to infected DMSO; higher = more infection, active = 60 or less. The conditions noted are these: 24 h.

Take `O=C(COc1ccc(Cl)cc1)N[C@H]1CC[C@H](NC(=O)COc2ccc(Cl)cc2)CC1` (10 µM): in experiment [1], the morphology score was -0.175. Also, in experiment [2], the SARS-CoV-2 infection rate was 106% (inactive).
The corresponding values for `CC1(C)C[C@@H]1C(=O)N/C(=C\CCCCSC[C@H](N)C(=O)O)C(=O)O` [Cilastatin Sodium] (10 µM) are 0.215 and 88.5% (inactive).
The corresponding values for `COc1cc(N)c(Cl)cc1C(=O)CCC1CCN(CCNS(C)(=O)=O)CC1` (10 µM) are 0.0872 and 97.5% (inactive).
The corresponding values for `Cc1nnc(C[C@@H]2C=C(c3ccc(Cl)cc3)c3ccccc3-n3c(C)nnc32)o1` (0.833333 µM) are -0.106 and 108% (inactive).
In experiment [1], `COC(=O)C1=C(C)N(C)C(C)=C(C(=O)OC)C1c1ccc(C(F)(F)F)cc1` (10 µM) displayed a morphology score of -0.13. In addition, the SARS-CoV-2 infection rate in experiment [2] was 114% (inactive).
For `Nc1ncnc2c1c(-c1cnc3[nH]ccc3c1)nn2C1CCCC1` (10 µM) the same measures were -0.0498 and 114% (inactive).
The corresponding values for `COc1ccc(CCc2nc3cc(-c4c(C)noc4C)ccc3n2C[C@H](C)N2CCOCC2)cc1Cl` (0.833333 µM) are -0.0905 and 113% (inactive).
For `C[N+](C)(C)CC[N+]1(C)Cc2c(Cl)c(Cl)c(Cl)c(Cl)c2C1` [chlorisondamine-diiodide] (10 µM) the same measures were 0.224 and 90.5% (inactive).
`CCCCC(CC)CNC(=N)NC(=N)NCCCCCCNC(=N)NC(=N)NCC(CC)CCCC` (stereo not given) [alexidine] (0.833333 µM): in experiment [1], the morphology score was -0.0694. The SARS-CoV-2 infection rate in experiment [2] is 104% (inactive).
The corresponding values for `O=C(O)C1(C(=O)O)CCC1.[NH2-].[NH2-].[Pt+2]` [carboplatin] (10 µM) are -0.0106 and 102% (inactive).
The corresponding values for `O=C(/C=C/c1ccc(O)c(O)c1)c1ccc(O)cc1O` [butein] (10 µM) are 0.256 and 106% (inactive).
The corresponding values for `Cc1ccc(C)c(OCCCC(C)(C)C(=O)O)c1` [gemfibrozil] (10 µM) are -0.0506 and 98.5% (inactive).
Consider `O=C(Nc1ccc(C(=O)O)c(O)c1)c1ccccc1` [benzoylpas] (10 µM), for which the morphology score in experiment [1] stood at 0.206. Moreover, in experiment [2], the SARS-CoV-2 infection rate is 91.5% (inactive).
The compound `CC[N+](CC)(CC(=O)Nc1c(C)cccc1C)Cc1ccccc1` [denatonium-benzoate] (10 µM) gave a morphology score in experiment [1] of 0.144. Also, the SARS-CoV-2 infection rate in experiment [2] was 116% (inactive).
`CC(C)=CCC[C@]1(C)C=Cc2c(O)c3c(c(CC=C(C)C)c2O1)O[C@]12C(=C[C@@H]4C[C@H]1C(C)(C)O[C@@]2(C/C=C(/C)C(=O)O)C4=O)C3=O` [gambogic-acid] (10 µM) showed a morphology score in experiment [1] of 0.0235. Also, the SARS-CoV-2 infection rate in experiment [2] was 106% (inactive).
As to `O=C(C1CCCCC1)N1CC(=O)N2CCc3ccccc3C2C1` (stereo not given) [praziquantel] (10 µM), the morphology score in experiment [1] was found to be 0.151. Further, the SARS-CoV-2 infection rate in experiment [2] is 106% (inactive).
The corresponding values for `COc1ccc(CNC(=O)Nc2ncc([N+](=O)[O-])s2)cc1` (10 µM) are -0.141 and 106% (inactive).
The corresponding values for `CC[C@@H]1C(=O)OC[C@@H]1Cc1cncn1C` [pilocarpine] (10 µM) are -0.105 and 110% (inactive).
The corresponding values for `CCN(CC)CC#CCOC(=O)C(O)(c1ccccc1)C1CCCCC1` (stereo not given) [oxybutynin] (10 µM) are 0.299 and 98% (inactive).
Turning to `C[C@@H](C1=C(CCN(C)C)Cc2ccccc21)c1ccccn1` (racemic) [dimetindene] (10 µM), the morphology score in experiment [1] is 0.121. The SARS-CoV-2 infection rate in experiment [2] was 94.8% (inactive).
In experiment [1], `C=CC(=O)c1ccc2ccccc2c1` [JAK3-inhibitor-V] (10 µM) came in with a morphology score of 0.0151. The SARS-CoV-2 infection rate in experiment [2] is 102% (inactive).
For `CC(=O)[C@@]1(O)CC[C@H]2[C@@H]3C[C@H](C)C4=CC(=O)C=C[C@]4(C)[C@@]3(F)[C@@H](O)C[C@@]21C` [fluorometholone] (10 µM) the same measures were 0.02 and 110% (inactive).
Take `Nc1nc(Cl)nc2c1ncn2[C@@H]1O[C@H](CO)[C@@H](O)[C@H]1O` [2-chloroadenosine] (10 µM): in experiment [1], the morphology score was -0.0246. For the same compound, the SARS-CoV-2 infection rate in experiment [2] was 105% (inactive).
For `O=C1CS[C@@H](c2ccccc2Cl)c2cc(Cl)ccc2N1` (racemic) (10 µM) the same measures were 0.245 and 89% (inactive).
For `c1ccc(-c2nn3c(c2-c2ccnc4cc(OCCN5CCOCC5)ccc24)CCC3)nc1` (10 µM) the same measures were 0.686 and 80% (inactive).
As to `CN1[C@@H]2CC[C@H]1C[C@@H](OC(c1ccccc1)c1ccccc1)C2` [benztropine-mesylate] (10 µM), the morphology score in experiment [1] was determined as 0.481. For the same compound, the SARS-CoV-2 infection rate in experiment [2] was 84.5% (inactive).
In the case of `NCc1c[nH]c(=S)n1[C@H]1CCc2c(F)cc(F)cc2C1` [nepicastat] (10 µM), in experiment [1], the morphology score was -0.046. Further, the SARS-CoV-2 infection rate in experiment [2] is 104% (inactive).
Regarding `Nc1nc(=O)[nH]cc1F` [flucytosine] (10 µM), the morphology score in experiment [1] was -0.016. Besides, the SARS-CoV-2 infection rate in experiment [2] is 107% (inactive).
For `C=C1C(=O)[C@]23[C@H](O)[C@H]1CC[C@H]2[C@@]12CO[C@]3(O)[C@@H](O)[C@@H]1C(C)(C)CC[C@@H]2O` [Oridonin (Isodonol)] (0.833333 µM) the same measures were 0.108 and 97% (inactive).
The corresponding values for `COC(=O)[C@H](c1ccccc1Cl)N1CCc2sccc2C1` [clopidogrel] (10 µM) are 0.229 and 99% (inactive).
